NOMO-1 viab – STK33 inhibitor candidate reducing NOMO-1 cell viability | inhibition, % (no concentration beside the values) | 37,000 tested, 7.5% active | NOMO-1 AML viability, CellTiter-Glo luminescence, 72 h; in the data active = inhibition above about 80%; inconclusive = no clear call, values can overlap the other calls
STK33 inh – human STK33 kinase inhibition; Q9BYT3; ADP-Glo luminescence, MBP substrate; inhibition, % at 12.5 µM; 27,000 tested, 0.44% active; AID 2322; in the data active = inhibition above about 20%; inconclusive = no clear call, values can overlap the other calls
Target sequence (Q9BYT3 whole entry, looked up): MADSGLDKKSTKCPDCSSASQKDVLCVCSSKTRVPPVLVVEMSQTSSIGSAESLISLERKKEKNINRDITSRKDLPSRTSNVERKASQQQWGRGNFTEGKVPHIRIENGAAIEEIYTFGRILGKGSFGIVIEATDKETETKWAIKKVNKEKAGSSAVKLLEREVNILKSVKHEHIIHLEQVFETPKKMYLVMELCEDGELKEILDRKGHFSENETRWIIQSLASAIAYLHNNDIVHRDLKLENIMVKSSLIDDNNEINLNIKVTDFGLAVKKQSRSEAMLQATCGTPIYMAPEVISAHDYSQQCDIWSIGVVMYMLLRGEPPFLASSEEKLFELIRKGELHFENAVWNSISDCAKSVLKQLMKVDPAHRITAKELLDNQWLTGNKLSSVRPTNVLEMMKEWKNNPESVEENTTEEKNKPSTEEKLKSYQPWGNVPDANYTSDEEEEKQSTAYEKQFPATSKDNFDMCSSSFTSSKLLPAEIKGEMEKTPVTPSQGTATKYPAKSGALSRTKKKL
PD-1 reversal – reversal of PD-1 mediated T-cell inhibition; AID 2316; primary human CD4 T cells, PD-L1 beads, CellTiter-Glo 96 h; activation, % (no concentration beside the values); 29,000 tested, under 10 active; call rule not given here;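 also: 0% = median vehicle wells and 100% = positive control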
* = called active by the depositor; ? = inconclusive; . = no result given. Shown is part of a subset that was picked to be rich in hits.

SMILES	NOMO-1 viab	STK33 inh	PD-1 reversal
CS(=O)(=O)N(CC(=O)Nc1cccc([N+](=O)[O-])c1)c1ccc(Br)cc1	18.7	-3.8	0.9
Cc1cccc(N2C(=O)c3ccc(C(=O)Nc4c[nH]c(=O)[nH]c4=O)cc3C2=O)c1C	-12.6	.	0.5
COc1ccc(S(=O)(=O)N(C)CC(=O)Nc2ccc(I)cc2)cc1C	3.4	-1.6	0.0
O=C(COc1ccc(S(=O)(=O)N2CCOCC2)cc1)Nc1ccc(Cl)c(C(F)(F)F)c1	128.8*	1.6	-2.7
COc1ccc(CC(=O)Nc2ccc(S(N)(=O)=O)cc2)cc1OC	10.7	-1.1	.
C[C@@H]1CN([C@H](C)CO)C(=O)c2cccc(NC(=O)Nc3ccc(F)cc3)c2O[C@@H]1CN(C)C(=O)Nc1cccc2ccccc12	56.3	.	0.6
C[C@@H]1CN([C@H](C)CO)C(=O)Cc2cc(NC(=O)Nc3ccccc3)ccc2O[C@H]1CN(C)S(=O)(=O)c1ccccc1	-16.3	0.2	-1.1
COc1ccc(NC(=O)Nc2ccc3c(c2)C(=O)N([C@H](C)CO)C[C@@H](C)[C@@H](CN(C)Cc2ccc(Oc4ccccc4)cc2)O3)cc1	122.1*	.	.
Cc1ccc(Oc2ncccc2NC(=O)C(=S)NCc2ccccc2)c2c1CCC2	40.0	-0.3	0.5
CC1=Nc2ccc(C(F)(F)F)cc2C1(C)C	-13.8	.	0.7
O=c1onc(-c2ccccc2)n1-c1cccc(C(F)(F)F)c1	8.0	.	-0.2
COC(=O)C1=C(N)OC2=C(C(=O)CC(C)(C)C2)C1c1ccc(C(=O)OC)cc1 (centres undefined)	8.5	.	1.2
CCOc1ccccc1C(=O)Oc1c(S(=O)(=O)c2ccc(C)cc2)c(C)nn1-c1ccccc1	103.3*	0.1	.
COc1ccccc1CCNC(=O)c1c(-c2c(F)cccc2Cl)noc1C	3.8	-0.2	-1.1
CC1(C)CC[C@]2(C(=O)O)CC[C@]3(C)C(=CCC4[C@@]5(C)CC[C@H](O[C@@H]6O[C@H](C(=O)O)[C@@H](O[C@@H]7OC[C@@H](O)[C@H](O)[C@H]7O)[C@H](O)[C@H]6O)C(C)(C)C5CC[C@]43C)C2C1O (some centres undefined)	-4.5	-3.7	-2.0
CC(=O)Cc1cc(O)cc2oc(C)cc(=O)c12	-18.8	0.8	-0.6
Cc1nc(C(N)=NC(=O)c2ccc(OC(F)(F)F)cc2)cs1	11.7	-2.1	-0.2
COc1ccc(NC(=O)C(C)N(c2ccc(Cl)cc2)S(C)(=O)=O)cc1OC (centres undefined)	13.2	4.6	1.0
C[C@H](CO)N1C[C@H](C)[C@H](CN(C)Cc2ccc(Cl)c(Cl)c2)Oc2ccc(NC(=O)Nc3cccc4ccccc34)cc2C1=O	16.9	0.4	-2.6
Cc1cc(C)cc(NC(=O)CSC2CC(=O)N(c3ccc(F)cc3)C2=O)c1 (centres undefined)	-13.6	1.1	-2.3
COc1ccccc1OCCCSc1nc(-c2ccccc2)cc(=O)[nH]1	7.7	6.6	0.5
C[C@H](CO)N1C[C@H](C)[C@@H](CN(C)C(=O)Nc2cccc3ccccc23)Oc2c(NC(=O)Nc3ccc(F)cc3)cccc2C1=O	20.7	.	0.2
CCn1c(SCC(=O)c2ccc(OC)cc2)nnc1-c1ccc(C)cc1	-4.2	2.8	0.4
COC(=O)c1ccccc1NC(=O)CN(c1cc(Cl)c(Cl)cc1Cl)S(C)(=O)=O	-9.5	1.5	2.0
C[C@H]1CN([C@@H](C)CO)C(=O)Cc2cc(NC(=O)CCCCCC(=O)Nc3ccccc3N)ccc2O[C@H]1CN(C)Cc1ccc(Cl)c(Cl)c1	126.9*	.	1.8
SMILES	NOMO-1 viab	STK33 inh	PD-1 reversal
C[C@@H]1CN([C@@H](C)CO)C(=O)c2cccc(NC(=O)Nc3cccc4ccccc34)c2O[C@H]1CN(C)C(=O)Nc1ccc(C(F)(F)F)cc1	44.4	.	-5.5
C[C@H](CO)N1C[C@H](C)[C@H](CN(C)CC2CCCCC2)Oc2c(NC(=O)c3nc4ccccc4s3)cccc2C1=O	?	.	-4.9
COc1cc(COc2ccc3c4c(c(=O)oc3c2)CCC4)cc(OC)c1OC	33.7	.	1.6
C[C@H](CO)N1C[C@H](C)[C@H](CN(C)CC2CCCCC2)Oc2ccc(NC(=O)Nc3ccc(C(F)(F)F)cc3)cc2CC1=O	127.7*	1.1	-4.8
C[C@@H]1CN([C@H](C)CO)C(=O)c2cccc(NC(=O)Nc3ccc4c(c3)OCO4)c2O[C@@H]1CN(C)Cc1ccc(Oc2ccccc2)cc1	32.4	.	.
C[C@H]1CN([C@@H](C)CO)C(=O)c2cc(NC(=O)Nc3ccc(C(F)(F)F)cc3)ccc2O[C@H]1CN(C)C(=O)Nc1ccc2c(c1)OCO2	42.3	.	-1.5
CC1(C)CC[C@]2(C(=O)O[C@@H]3O[C@H](CO)[C@@H](O)[C@H](O)[C@H]3O)CC[C@]3(C)C(=CCC4[C@@]5(C)CC[C@H](OC6O[C@H](CO)[C@@H](O)[C@H](O[C@@H]7O[C@H](CO)[C@@H](O)[C@H](O)[C@H]7O)[C@H]6O)C(C)(C)C5CC[C@]43C)[C@@H]2C1 (some centres undefined)	.	-0.5	.
O=C(CC1NC2CCCCC2NC1=O)Nc1ccc(Cl)cc1 (centres undefined)	21.9	-3.4	1.8
CS(=O)(=O)N(CC(=O)Nc1ccc2ccccc2c1)c1ccc(Cl)cc1Cl	48.6	-1.4	0.1
C[C@H](CO)N1C[C@H](C)[C@H](CN(C)S(=O)(=O)c2cccs2)Oc2c(NC(=O)Nc3ccc(C(F)(F)F)cc3)cccc2C1=O	92.0*	.	-2.0
O=C(Nc1sc2c(c1C(=O)NCc1ccco1)CCCC2)c1ccccc1[N+](=O)[O-]	29.9	0.8	0.0
Oc1ccc2oc3c(c2c1/C=N/N1CCCCC1)CCCC3	11.1	3.8	1.8
CC1OC(OC2C(O)C(CO)OC(O[C@H]3CC[C@@]4(C)C(CC[C@]5(C)C4CC=C4C6CC(C)(C)CC[C@]6(C(=O)OC6OCC(OC7OCC(O)C(O)C7O)C(O)C6O)CC[C@]45C)C3(C)C)C2O)C(O)C(OC2OCC(O)(CO)C2O)C1O (some centres undefined)	121.7*	-0.7	-13.6
C[C@@H]1CN([C@H](C)CO)C(=O)c2cccc(NC(=O)c3ccc(-c4nccs4)cc3)c2O[C@@H]1CN(C)Cc1ccncc1	8.0	.	-2.8
C[C@H]1CN([C@@H](C)CO)C(=O)Cc2cc(NC(=O)Nc3ccc(F)cc3)ccc2O[C@H]1CN(C)CC1CCCCC1	105.4*	-0.3	-1.1
C[C@@H]1CN([C@H](C)CO)C(=O)c2cccc(NC(=O)c3cnccn3)c2O[C@H]1CN(C)Cc1ccc(C(=O)Nc2ccccc2N)cc1	?	.	-0.4
C[C@@H]1CN([C@H](C)CO)C(=O)c2cc(NC(=O)Nc3ccc(C(F)(F)F)cc3)ccc2O[C@H]1CN(C)C(=O)Nc1cccc2ccccc12	116.9*	.	.
C=C1C(=O)O[C@H]2C[C@@H](C)[C@@H]3CCC(=O)[C@@]3(C)C[C@H]12	117.3*	-1.2	-6.8
C[C@@H]1CN([C@H](C)CO)C(=O)c2cc(NS(=O)(=O)c3cccs3)ccc2O[C@@H]1CN(C)Cc1ccc(Oc2ccccc2)cc1	105.9*	.	.
Cc1ccccc1NC(=O)CN(c1ccc(Cl)c(Cl)c1)S(C)(=O)=O	25.8	-4.3	0.5
COc1ccc(NC(=O)Nc2ccc3c(c2)CC(=O)N([C@H](C)CO)C[C@@H](C)[C@@H](CN(C)S(=O)(=O)c2ccc(OC)cc2)O3)cc1	-14.0	-0.1	.
C[C@@H]1CN([C@@H](C)CO)C(=O)c2cccc(NC(=O)c3ccc(-c4nccs4)cc3)c2O[C@H]1CN(C)Cc1ccc(C(F)(F)F)cc1	99.2*	.	-3.6
CCOc1cc(C)c(S(=O)(=O)NCc2cccnc2)cc1C	9.0	-2.3	0.9
COc1ccc([N+](=O)[O-])cc1NC(=O)CS(=O)(=O)Cc1ccccc1	-17.3	0.9	1.1
C[C@H]1CN([C@@H](C)CO)C(=O)Cc2cc(NC(=O)Nc3ccc(C(F)(F)F)cc3)ccc2O[C@H]1CN(C)S(=O)(=O)c1ccccc1	102.0*	1.1	-2.3
SMILES	NOMO-1 viab	STK33 inh	PD-1 reversal
O=C(COc1ccc(Cl)cc1Cl)Nc1ncccn1	9.2	-4.5	.
C[C@@H]1CN([C@@H](C)CO)C(=O)c2cccc(NC(=O)c3cnccn3)c2O[C@H]1CN(C)Cc1ccc(Cl)c(Cl)c1	104.5*	.	-8.2
O=c1cc(-c2ccccc2)oc2cc(Cl)cc(Cl)c12	3.0	.	0.2
COC(=O)c1cc(NC(=O)CSc2nc(C)cc(C)n2)cc(C(=O)OC)c1	113.8*	-6.5	-0.2
C[C@H](CO)N1C[C@H](C)[C@H](CN(C)CC2CCCCC2)Oc2ccc(NC(=O)Nc3cccc4ccccc34)cc2CC1=O	98.6*	.	.
CCC(C)[C@H]1C(=O)O[C@H](C(C)C)C(=O)N(C)[C@@H](C(C)C)C(=O)O[C@H](C(C)C)C(=O)N(C)[C@@H](C(C)C)C(=O)O[C@H](CC(C)C)C(=O)N1C (some centres undefined)	119.4*	-5.4	-14.2
CS(=O)(=O)N(CC(=O)Nc1ccc(Cl)c(Cl)c1)c1ccc(I)cc1	53.2	-2.4	-1.9
CC(=O)Nc1ccc(Br)cc1-c1nc2ccccc2nc1OCc1cccc(Cl)c1	71.1	2.1	-1.0
C[C@H](CO)N1C[C@H](C)[C@@H](CN(C)CC2CCCCC2)Oc2ccc(NC(=O)Nc3cccc4ccccc34)cc2C1=O	32.3	.	0.1
C[C@H]1CN([C@@H](C)CO)C(=O)c2cccc(NC(=O)Nc3ccc(C(F)(F)F)cc3)c2O[C@@H]1CN(C)Cc1ccc2c(c1)OCO2	109.5*	.	-4.5
Cc1cc(C)cc(NC(=O)CSc2nnc(-c3ccncc3)n2C)c1	-6.5	-5.4	1.4
